# Measured values reported in PubChem BioAssay (EPA / NIEHS).
# Inconclusive results are not listed. A structure can be active in one record and inactive in another. Activity calls are given as the source filed them. Rule for the calls: active = hit-call score of the fitted dose curve at least 0.9, where 1 is the maximum; inconclusive = response in the unintended direction; inactive = score below 0.9.
# Target: Steroid hormone receptor ERR1 (Homo sapiens) (UniProt P11474)
# Test: ATG_ERRa_TRANS: Attagene TRANS-FACTORIAL HepG2 Assay for human Estrogen-Related Receptor alpha (ERRa) (AID 2282971)
# Conditions: HepG2 Attagene TRANS reporter, ERRa transactivation
# Protocol: ATG_TRANS is a cell-based, multiplexed-readout assay that uses HepG2, a human liver cell line, with measurements taken at 24 hours after chemical dosing in a 24-well plate.ATG_ERRa_TRANS is one of 30 assay component(s) measured or calculated from the ATG_TRANS assay. It is designed to make measurements of mRNA induction, a form of inducible reporter, as detected with fluorescence intensity signals by Reverse transcription polymerase chain reaction (RT-PCR) and Capillary electrophoresis technology.Data from the assay component ATG_ERRa_TRANS was analyzed into 1 assay endpoint. This assay endpoint, ATG_ERRa_TRANS, was analyzed in the positive analysis fitting direction relative to DMSO as the negative control and baseline of activity. Using a type of inducible reporter, measures of mRNA for gain-of-signal activity can be used to understand the reporter gene at the transcription factor-level as they relate to the gene ESRRA. Furthermore, this assay endpoint can be referred to as a primary readout, because this assay has produced multiple assay endpoints where this one serves a reporter gene function. To generalize the intended target to other relatable targets, this assay endpoint is annotated to the nuclear receptor intended target family, where the subfamily is steroidal.
# Human liver HepG2 cells are transiently transfected with multiple reporter transcription units (MRTUs) in 6-well plates using FuGene 6 reagent (Roche; 3 ml FuGene/1 mg DNA). The MRTU constructs are regulated by a cis-regulating element (promoter). […] A major difference between the CIS and TRANS system is that in CIS activities of endogenous TFs are measured, whereas the TRANS assay evaluates changes in activities of exogenous, chimeric NR-Gal4 proteins. […] At the end of 24 hour incubation, total RNA was isolated using TriZol reagent (Invitrogen). The isolated RNA is then reverse-transcribed using oligo(dT) primer and Mo-MLV reverse transcriptase (Invitrogen) with DNAse I (Ambion) treatment for 30 min. The one-tenth of the produced cDNA was amplified by PCR using Taq DNA polymerase (Invitrogen) and two reporter sequence-specific primers. The PCR products were fluorescently labeled by primer extension with 6-arboxyfluorescein (6-FAM) 5'-labeled reporter sequence-specific primer (2 min at 95 C, 20 s at 68 C and 10 min at 72 C) and these products were digested with 5U of HpaI (New England Biolabs) for 2h at 37 C. The fragments were purified using Qiaquick PCR columns (Qiagen), analyzed on an ABI 3130xL genetic analyzer (Applied Biosystems) with peak positions identified by using a set of X-rhodamine (ROX)-labeled MapMarker1000 molecular weight standards (BioVentures). The raw capillary electrophoresis data was processed using Attagraph software (Attagene).
# Steroid hormone receptor ERR1 (Homo sapiens), sequence (P11474 whole entry, looked up): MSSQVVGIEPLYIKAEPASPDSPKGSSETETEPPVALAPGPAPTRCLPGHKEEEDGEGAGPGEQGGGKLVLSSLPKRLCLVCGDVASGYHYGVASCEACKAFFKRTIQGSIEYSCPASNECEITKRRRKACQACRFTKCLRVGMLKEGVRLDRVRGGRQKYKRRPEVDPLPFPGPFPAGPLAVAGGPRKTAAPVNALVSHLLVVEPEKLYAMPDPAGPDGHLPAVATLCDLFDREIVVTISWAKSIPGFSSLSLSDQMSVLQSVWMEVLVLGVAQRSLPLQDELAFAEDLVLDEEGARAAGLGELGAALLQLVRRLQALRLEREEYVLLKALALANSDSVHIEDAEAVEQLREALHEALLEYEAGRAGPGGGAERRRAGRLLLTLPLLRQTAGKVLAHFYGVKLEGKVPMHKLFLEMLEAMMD
SMILES,AC50,outcome
CCCCCCCCCCCCCC[N+](C)(C)C,25.7 µM (active),inactive
COCC(C)O (stereo not drawn),–,inactive
CCC(=C(c1ccc(O)cc1)c1ccc(OCCN(C)C)cc1)c1ccccc1,–,inactive
O=C(O)c1ccccc1C(c1ccc(O)cc1)c1ccc(O)cc1,–,inactive
N#C[C@@H]1CC(F)(F)CN1C(=O)CNC1CC2CCC(C1)N2c1ncccn1 (stereo partly drawn),–,inactive
CCCCCCCCCCCCN1CCCC1=O,–,inactive
CCCOC(=O)c1ccc(O)cc1,–,inactive
CCCCC[C@H](O)CC(=O)CCc1ccc(O)c(OC)c1,–,inactive
COCC(C)OCC(C)O (stereo not drawn),–,inactive
CCCCCCCCOC(=O)CCCCCCCCC(=O)OCCCCCCCC,–,inactive
O=C(/C=C/c1ccc(O)cc1)CC(=O)/C=C/c1ccc(O)cc1,–,inactive
CCCCCCC(=O)O,–,inactive
CCN(CC)CCNc1ccc(CNC=O)c2sc3ccc(OC)cc3c(=O)c12,–,inactive
Cc1cc(CCN2CCN(c3nsc4ccccc34)CC2)cc2c1NC(=O)CC2(C)C,–,inactive
Cc1ccc(S(=O)(=O)O)c(C)c1,–,inactive
OC1CCC(C2CCCCC2)CC1 (stereo not drawn),–,inactive
NC(=O)N1C(=O)C(C(=O)c2cc(Cl)cs2)c2cc(F)c(Cl)cc21 (stereo not drawn),–,inactive
CN1CCN(c2ccccc2/C=C2\SCCN(c3ccc(Cl)c(Cl)c3)C2=O)CC1,–,inactive
CCCCOCCO,–,inactive
NCC(F)(F)C(F)(F)C(F)(F)C(F)(F)C(F)(F)C(F)(F)C(F)(F)F,–,inactive
c1ccc2c(c1)ccc1ccccc12,–,inactive
CC(=O)CC(C)(C)O,–,inactive
